Measured values: PubChem BioAssay (NCI)
“And” between values parts separate entries of the source, which are not always exact repeats. Equal values may be shown once. About 83,000 compounds went through this panel and 20% of them were active in at least one assay; those are over-represented in the sample as a whole.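 Percent growth is the endpoint: 0 to 100 indicates growth inhibition (40 means 60% inhibition), 0 means no net growth, and negative values indicate cell death.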 A number with no mark means an inactive call.

The compounds below were run on A498 renal (assay: NCI-60 one-dose screen, 48 h (100 = growth as untreated, 0 = no growth, -100 = all killed)). Settings: 10 µM.
Description: Growth inhibition of the A498 human tumor cell line is measured as a screen for anti-cancer activity. Cells are grown in 96 well plates and exposed to the test compound for 48 hours. Compounds are tested at a single concentration, which is 10^-5 M for most compounds. The reported endpoint is percent growth (GI% or GIPRCNT), where numbers from 0 - 100% represent growth inhibition, and numbers from -100% - 0 represent cell death. For example, a value of 40 represents 60% growth inhibition. A value of 0 means no net growth occurred over the course of the experiment. A value of -40 indicates 40% of cells at the beginning of the experiment died by the end of the experiment. A value of -100 means all cells are dead at the end of the experiment.
NCI-60 Human Tumor Cell Lines Screen was performed using the standard one-dose NCI protocol, which is described in more detail at https://dtp.cancer.gov/discovery_development/nci-60/default.htm.
Compounds with GIPRCNT values below 10 were considered active. Activity score was based on GIPRCNT using the following formula: […]
Score is 0 for GIPRCNT values of 100 or above, 50 for GIPRCNT values of 0, and 100 for GIPRCNT values of -100.
`O=c1ccn2c(n1)OC1CC2OC1COC(c1ccccc1)(c1ccccc1)c1ccccc1` (stereo not given) was tested, and the growth was 116%.

Same assay, conditions: 10 µM unless noted
For `N=C(N=C(N)N)N1CCOCC1`, the growth was 91.7% and 102%.
In the case of `CC(=O)Oc1ccc(C2(c3ccc(OC(C)=O)cc3)C(=O)Nc3ccccc32)cc1`, the growth is reported as 107% and 111%.
For `COc1ccc([N+](=O)[O-])cc1OC`, the growth was 73.1% and 128%.
For `Cc1ccc2cccc([N+](=O)[O-])c2n1`, the growth was 117% and 109%.
Work on `CCc1ccccc1-n1[nH]c(C)c(C=N)c1=O` yielded a growth of 112%.
With `N#Cc1c(N)nc2c(c(-c3ccc(Cl)cc3)nn2-c2ccccc2)c1C#N` the growth was 113% [100 µM].
`O=C1C=CC(n2cc(F)c(=O)[nH]c2=O)O1` (stereo not given) showed a growth of 79.5%.
`COc1ccc(CCl)c(C)c1OC` was tested, and the growth was 89.5%.
With `O=C(O)COc1ccccc1F` the growth was 102%.
`CC(C)(C)OC(=O)CC1(O)CCCCC1` was tested, and the growth was 84.6%.
With `Cc1nc(Nc2ccc(Cl)cc2)c2cnn(-c3ccccc3)c2n1` the growth was 83.5%.
In the case of `Nc1ccccc1SC(CC(=O)c1ccccc1)c1cccc([N+](=O)[O-])c1` (stereo not given), the growth is reported as 91.5% and 104%.
In the case of `CCN(CC)C(=S)SCCO`, the growth is reported as 75.6%.
`CSc1nc(N)c(N)c(N)n1` showed a growth of 94.5%.
`COc1ccccc1OCC(O)CO` (stereo not given) was tested, and the growth was 98% and 87.8%.
In the case of `CC(C)(C)C1CCC(=NO)CC1` (stereo not given), the growth is reported as 97.4%.
Work on `O=c1[nH]c(=S)[nH]n1C(=S)n1[nH]c(=S)[nH]c1=O` yielded a growth of 109%.
`O=C1c2ccccc2C(c2ccccc2)C1c1ccccc1` (stereo not given) gave a growth of 102%.
`Cc1nc2c(=O)[nH]c(=S)[nH]c2[nH]c1=O` was tested, and the growth was 97.5% and 97.3%.
`COc1ccc(/C=N/NC(N)=S)cc1` was tested, and the growth was 73.4%.
`O=C(c1ccc(Cl)cc1)C1C(c2ccccc2)C1[N+](=O)[O-]` (stereo not given) was tested, and the growth was 86.3%.
Compound `O=[N+]([O-])c1ccc(N2CCN=N2)cc1` has a growth of 72.3%.
`C/C(=C\c1ccccc1)C(O)C(=O)c1nc2ccc([N+](=O)[O-])cc2[nH]c1=O` (stereo not given) gave a growth of 110%.
`COC(=O)c1nc(N)nc(C(=O)OC)c1C(=O)c1ccc(F)cc1` was tested, and the growth was 120%.
Work on `CC(=O)/C(N=Nc1ccc(S(=O)(=O)c2ccc(N=N/C(C(C)=O)=C(/C)O)cc2)cc1)=C(\C)O` yielded a growth of 100%.
With `Oc1ccc(O)c(-c2ccccc2)c1` the growth was 132%.
In the case of `O=C1C2=C(Nc3cc(Cl)ccc3N2)OC1c1c[nH]c2ccc(COc3ccccc3)cc12` (stereo not given), the growth is reported as 102%.
With `CNc1ccc(Cl)cc1S(=O)(=O)c1ccccc1[N+](=O)[O-]` the growth was 118%.
`CC(=O)Nc1ccc2oc(=O)ccc2c1` showed a growth of 89.9%.
In the case of `O=C(NC(=O)c1ccc(F)c(Cl)c1)NC1CC1`, the growth is reported as 95.8% and 96%.
With `Cc1onc(-c2c(F)cccc2Cl)c1-c1ncc(-c2ccc(Cl)cc2)o1` the growth was 69.8% and 85.8%.
With `CN(C)C(=N)N=C(N)N` the growth was 128% and 106%.
`CCOC(=O)c1ccc(C(=N)N)cc1` gave a growth of 98.6%.
Compound `CCc1ccc(OC(=O)CCl)cc1` has a growth of 88.3%.
Compound `CCC(C)NC(=O)c1ccccc1C` (stereo not given) has a growth of 89.2%.
For `CCCC(=O)OCC(COC(=O)CCC)OC(=O)CCC`, the growth was 104%.
Work on `C/C(CC(C)C)=N/NC(N)=S` yielded a growth of 87.6%.
With `Nc1nc(-c2ccccn2)cc(-c2cc(-c3ccccn3)nc(N)n2)n1` the growth was 156%.

Same assay, conditions: 100 µM
`O=c1ccn2c(n1)OC1CC2OC1COC(c1ccccc1)(c1ccccc1)c1ccccc1` (stereo not given) showed a growth of 139%.
